Source: PubChem BioAssay
Only a selection was taken, and hits are over-represented in it overall.
Tgondii IFNg: blocks Toxoplasma gondii growth in the presence of IFN-gamma; Toxoplasma gondii growth in IFN-gamma-treated host cells; hits give low values; activity change, negative = inhibition, % (no concentration beside the values); hit rate 3.8% among 69,000; in the data active means activity change below about -70%, passing the limit was not always enough;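 further: host cells are HeLa cells infected with Toxoplasma gondii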
An asterisk follows results filed as active; ! = a repeat was not active.

Screening c1ccc(CO[C@H]2CN(Cc3ccco3)[C@H]3COC[C@@H]23)nc1 returned Tgondii IFNg -1.
Screening Cc1cccc(CN2CC[C@@H]3OCCN(S(=O)(=O)C4CC4)[C@@H]3C2)n1 returned Tgondii IFNg -4.
For Cc1nc(CN2CCN(C(=O)Cc3ccc4c(c3)CC(C)O4)CC2)cs1 (centres undefined) the results were Tgondii IFNg 9.
Screening C[C@@]12CC(O)CCN1CCc1ccccc12 (some centres undefined) returned Tgondii IFNg 2.
Screening COC(=O)C1(CC(=O)N2CCOCC2)C(=O)CC2CCC1N2Cc1ccc(F)cc1 (centres undefined) returned Tgondii IFNg 14.
For c1nc(N2CCOCC2)nc2c1COCC21CCN(CC2CC2)C1 (centres undefined) the results were Tgondii IFNg -7.
`COc1ncccc1CN1CCOCC2(CCC(CN(C)C)O2)C1` (centres undefined) gave Tgondii IFNg 79.
C1COC2CCNCC2(COCC2CC2)C1 (centres undefined) was read as Tgondii IFNg 57.
C=CCC(=O)N1CCC2(CCN(C)C2)CC1 was read as Tgondii IFNg 1.
Screening Cc1ncc(CN2CCC3(CC(N(C)C)C3)C2)cn1 (centres undefined) returned Tgondii IFNg -26.
C[C@]1(O)CC[C@H]2[C@@H]3CCC4=CC(=O)CC[C@]4(C)[C@@]3(F)[C@@H](O)C[C@@]21C was read as Tgondii IFNg 12.
Screening O=C(Nc1ccccc1F)c1c(O)c2cccnc2n(Cc2ccccc2)c1=O returned Tgondii IFNg 42.
`Cc1ccc(NC(=O)c2c(O)c3cccnc3n(Cc3ccccc3)c2=O)c(F)c1` gave Tgondii IFNg 138.
`CO[C@@H]1CCN(C(=O)c2cccc(C)n2)[C@H]2CN(CC3CC3)C[C@@H]12` gave Tgondii IFNg -5.
Screening Cc1cccc(NC(=O)c2cc3cccnc3n(Cc3ccc(Cl)cc3)c2=O)c1 returned Tgondii IFNg 13.
CN1C(=O)C2(CCN(Cc3cccn3C)CC2)c2ccccc21 was read as Tgondii IFNg 34.
`CC1OC(OC2CC(O)C3(CO)C4C(O)CC5(C)C(C6=CC(=O)OC6)CCC5(O)C4CCC3(O)C2)C(O)C(O)C1O` (centres undefined) gave Tgondii IFNg -81*.
For C[C@H]1CN2C[C@H](O)CC2CN1Cc1cccn1-c1cccnc1 (some centres undefined) the results were Tgondii IFNg -39.
For COCCN1CCC2OCCCC2(COc2cccnc2)C1 (centres undefined) the results were Tgondii IFNg 0.
Screening O=C(O)c1cccnc1CN1CCCC(C(=O)c2ccccc2)C1 (centres undefined) returned Tgondii IFNg -14.
`C=CCN1CC[C@@H]2[C@@H]1CCN2c1ncc(F)cn1` gave Tgondii IFNg 3.
For CC(C)N1C2CCN(c3ncc(F)cn3)CC2C[C@H]1CN(C)C (some centres undefined) the results were Tgondii IFNg -4.
C[C@]12CCC3[C@@H](CC[C@@H]4C[C@H](O)CC[C@]34C)[C@@H]1CCC2=O (some centres undefined) was read as Tgondii IFNg 37.
`Cc1ccc(CN2CCOC3C(COc4ncccn4)CCC32)o1` (centres undefined) gave Tgondii IFNg 7.
Screening CN(C)C(=O)Oc1c(-c2ccccc2)cn(Cc2ccccc2)c(=O)c1-c1ccccc1 returned Tgondii IFNg -84*.
For COCc1cncc2c1CCN(CC(C)C)C2 the results were Tgondii IFNg -2.
`COCC(C)NC(=O)c1cc2cccnc2n(Cc2ccc(F)cc2)c1=O` (centres undefined) gave Tgondii IFNg -50.
Cc1ccc(C(=O)N2CCN(C)C3(CCN(C)CC3)C2)c(=O)[nH]1 was read as Tgondii IFNg 4.
`c1ccc(OCC2CC3NCCOC3C2)nc1` (centres undefined) gave Tgondii IFNg 38.
Screening O=C(NCC1CCCO1)c1cc2cccnc2n(Cc2ccc(F)cc2)c1=O (centres undefined) returned Tgondii IFNg -34.
Screening CN(c1ncccn1)C1COC2(CCCN(CC(=O)O)C2)C1 (centres undefined) returned Tgondii IFNg -35.
For CO[C@H]1[C@H](O)[C@@H](O[C@H]2CC[C@]3(C=O)C4CC[C@]5(C)[C@@H](C6=CC(=O)OC6)CC[C@]5(O)C4CC[C@@H]3C2)O[C@@H](C)[C@@H]1O (some centres undefined) the results were Tgondii IFNg -83*.
Screening Cc1cc(Br)ccc1NC(=O)c1cc2cccnc2n(Cc2ccccc2F)c1=O returned Tgondii IFNg 96.
O=C(Nc1ccc(F)cc1Cl)c1c(O)c2cccnc2n(Cc2ccccc2)c1=O was read as Tgondii IFNg 142.
For Cc1cc(C)cc(NC(=O)c2cc3cccnc3n(Cc3ccccc3F)c2=O)c1 the results were Tgondii IFNg 84.
O=C(Nc1ccc(F)c(Cl)c1)c1cc2cccnc2n(Cc2ccc(F)cc2)c1=O was read as Tgondii IFNg -2.
Screening O=C(NCCc1ccccc1)c1cc2cccnc2n(Cc2ccccc2)c1=O returned Tgondii IFNg 29.
For Cn1cc(C(=O)C(=O)N[C@H]2CN3CCC2CC3)c2ccccc21 the results were Tgondii IFNg -80*!.
Cc1cc(CN2CCC3(CCN(C)C3)CC2)no1 was read as Tgondii IFNg -6.
For COc1ccc2c(c1)C1(CCN(C(=O)c3nn(C)c4ccccc34)CC1)CC2CC(=O)O (centres undefined) the results were Tgondii IFNg -74*.
COc1ccccc1NC(=O)c1cc2cccnc2n(Cc2ccccc2F)c1=O was read as Tgondii IFNg 62.
`Cc1nnc([C@@H]2CCO[C@H]3CCN(Cc4ccccn4)C[C@H]32)o1` gave Tgondii IFNg 2.
O=C(NCC1CC1)c1c(O)c2cccnc2n(Cc2ccccc2)c1=O was read as Tgondii IFNg -92*.
Screening O=C(NCCc1c[nH]c2ccccc12)c1cc2cccnc2n(Cc2ccc(F)cc2)c1=O returned Tgondii IFNg -41.
For C=CCOCc1cncc2c1CCN(S(=O)(=O)C1CC1)C2 the results were Tgondii IFNg 2.
O=C(NC(=S)Nc1cc(C(F)(F)F)cc(C(F)(F)F)c1)Oc1ccccc1 was read as Tgondii IFNg -98*.
`Cc1noc(C)c1CN1CCC2(CC1)C(=O)N(CCO)CCN2C` gave Tgondii IFNg 0.
O=C(NCc1ccco1)c1c(O)c2cccnc2n(Cc2ccccc2)c1=O was read as Tgondii IFNg -99*.
`C=CCO[C@@H]1C[C@@H]2CN(C(=O)Cc3ccccn3)CCN2C1` gave Tgondii IFNg 92.
For CC(=O)OCC(=O)[C@H]1CC[C@H]2[C@@H]3CC[C@H]4C[C@H](O)CC[C@]4(C)[C@H]3C(=O)C[C@]12C the results were Tgondii IFNg 2.
Screening CC[C@H]1CN2CCC1C[C@@H]2[C@H](O)c1ccnc2ccc(OC)cc12 (some centres undefined) returned Tgondii IFNg -79*.
`O=C(Nc1cccc(C(F)(F)F)c1)c1cc2cccnc2n(Cc2ccccc2F)c1=O` gave Tgondii IFNg -19.
`COc1ccc(C(=O)c2c(C)n(CCN3CCOCC3)c3cc(I)ccc23)cc1` gave Tgondii IFNg 7.
